Eleven compounds from ChEMBL document CHEMBL3988442, “University of Dundee, Small-Polar-MMV Screening Library” (2021) can be followed below.

Structures are written as SMILES. For some of these results: Results with a measured potency or affinity are listed apart.

Holding throughout (set-up): scale not given: direction of the effect not stated beside the values
In experiment [1] the target is Protein translocase subunit SecA (Escherichia coli (strain K12)) (UniProt P10408). The experiment is described as follows: Assay to Identify E. coli SecA ATPase Inhibitors. Type of experiment: functional. Particulars: 30 µM.
Sequence of Protein translocase subunit SecA (Escherichia coli (strain K12)) (P10408 whole entry): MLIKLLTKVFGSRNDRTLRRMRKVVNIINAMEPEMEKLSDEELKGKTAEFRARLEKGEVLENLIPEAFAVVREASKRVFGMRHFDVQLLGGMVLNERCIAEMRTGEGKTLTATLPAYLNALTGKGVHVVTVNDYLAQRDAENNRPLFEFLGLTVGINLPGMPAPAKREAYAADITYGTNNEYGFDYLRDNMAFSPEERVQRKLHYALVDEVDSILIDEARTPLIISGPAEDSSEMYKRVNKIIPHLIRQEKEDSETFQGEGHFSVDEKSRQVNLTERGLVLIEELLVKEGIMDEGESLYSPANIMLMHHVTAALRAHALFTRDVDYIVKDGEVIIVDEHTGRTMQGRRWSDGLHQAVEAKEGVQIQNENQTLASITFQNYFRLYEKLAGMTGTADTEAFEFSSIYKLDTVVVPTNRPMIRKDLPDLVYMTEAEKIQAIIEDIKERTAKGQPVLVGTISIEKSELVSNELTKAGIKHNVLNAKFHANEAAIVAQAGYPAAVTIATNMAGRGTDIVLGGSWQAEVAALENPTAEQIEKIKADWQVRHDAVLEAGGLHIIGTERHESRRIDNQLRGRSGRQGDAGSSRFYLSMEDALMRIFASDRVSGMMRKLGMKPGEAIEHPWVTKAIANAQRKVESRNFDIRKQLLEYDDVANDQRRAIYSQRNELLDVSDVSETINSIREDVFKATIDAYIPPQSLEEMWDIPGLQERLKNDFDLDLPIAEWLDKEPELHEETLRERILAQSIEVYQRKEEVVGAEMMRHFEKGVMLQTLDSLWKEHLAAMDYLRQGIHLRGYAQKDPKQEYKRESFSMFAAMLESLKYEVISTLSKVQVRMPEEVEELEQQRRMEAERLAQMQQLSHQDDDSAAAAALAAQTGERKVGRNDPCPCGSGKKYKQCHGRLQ
For experiment [2], the target named is T1, Ubiquitin-activating enzyme e1, putative (Leishmania donovani (strain BPK282A1)) (UniProt E9BSI1).
T1 sequence (whole entry): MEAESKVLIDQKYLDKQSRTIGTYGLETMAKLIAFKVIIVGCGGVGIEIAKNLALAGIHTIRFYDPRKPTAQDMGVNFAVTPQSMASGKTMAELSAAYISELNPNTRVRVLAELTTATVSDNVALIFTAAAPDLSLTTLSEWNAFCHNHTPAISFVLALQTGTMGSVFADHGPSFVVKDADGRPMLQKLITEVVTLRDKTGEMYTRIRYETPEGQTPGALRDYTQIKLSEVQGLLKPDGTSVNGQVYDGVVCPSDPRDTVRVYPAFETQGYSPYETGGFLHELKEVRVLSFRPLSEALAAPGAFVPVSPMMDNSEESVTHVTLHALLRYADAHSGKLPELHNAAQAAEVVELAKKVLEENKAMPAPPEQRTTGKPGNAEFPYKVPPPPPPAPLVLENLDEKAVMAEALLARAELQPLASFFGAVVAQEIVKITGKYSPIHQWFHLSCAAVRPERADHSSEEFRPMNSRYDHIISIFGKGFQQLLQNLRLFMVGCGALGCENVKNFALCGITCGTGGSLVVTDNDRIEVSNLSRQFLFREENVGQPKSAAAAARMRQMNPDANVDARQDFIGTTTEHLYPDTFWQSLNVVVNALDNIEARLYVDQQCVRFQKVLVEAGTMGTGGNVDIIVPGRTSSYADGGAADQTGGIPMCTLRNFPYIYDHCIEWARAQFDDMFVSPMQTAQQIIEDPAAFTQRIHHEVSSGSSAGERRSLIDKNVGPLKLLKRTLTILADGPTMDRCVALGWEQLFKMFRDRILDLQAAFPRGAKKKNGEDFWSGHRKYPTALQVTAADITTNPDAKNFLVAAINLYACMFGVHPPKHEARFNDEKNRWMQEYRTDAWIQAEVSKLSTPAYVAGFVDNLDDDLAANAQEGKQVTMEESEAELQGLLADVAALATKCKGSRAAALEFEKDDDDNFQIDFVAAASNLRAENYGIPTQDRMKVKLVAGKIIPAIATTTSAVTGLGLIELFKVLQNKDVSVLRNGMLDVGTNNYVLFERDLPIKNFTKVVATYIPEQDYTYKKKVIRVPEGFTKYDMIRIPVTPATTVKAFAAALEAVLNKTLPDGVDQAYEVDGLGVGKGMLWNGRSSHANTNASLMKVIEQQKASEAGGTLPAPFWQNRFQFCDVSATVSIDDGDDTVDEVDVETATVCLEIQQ
The experiment is described as follows: Leishmania donovani Ubiquitin Activating Enzyme (LdE1). The class given is functional. The note with it: 30 µM.

The target of experiment [3] is AMP-activated protein kinase, AMPK (Homo sapiens) (UniProt P54646+O43741+P54619+Q9UGJ0+Q9Y478+Q13131+Q9UGI9). Kind of experiment: AMP-dependent Kinase enzyme assay. An in vitro enzyme assay that detects ADP turnover that is directly proportional to AMPK activity. This uses naive AMPK that is activated during the assay with MK-8722. Type of experiment: functional. The note with it: 30 µM.

Experiment [4] concerns the target Sialic acid-binding Ig-like lectin 9 (Homo sapiens) (UniProt Q9Y336). The experiment is described as follows: Hs-Siglec9 ALPHAscreen SOP 20170721. The note with it: 10 µM.
In a further experiment the test system is Trypanosoma cruzi. The experiment is described as follows: Trypanosoma cruzi phosphomannomutase and mannose-1-phosphate guanylyltransferase assay. The note with it: 10 µM. Type of experiment: functional.
The target of experiment [5] is T2, Arginase-2, mitochondrial (Homo sapiens) (UniProt P78540).
T2 sequence (whole entry): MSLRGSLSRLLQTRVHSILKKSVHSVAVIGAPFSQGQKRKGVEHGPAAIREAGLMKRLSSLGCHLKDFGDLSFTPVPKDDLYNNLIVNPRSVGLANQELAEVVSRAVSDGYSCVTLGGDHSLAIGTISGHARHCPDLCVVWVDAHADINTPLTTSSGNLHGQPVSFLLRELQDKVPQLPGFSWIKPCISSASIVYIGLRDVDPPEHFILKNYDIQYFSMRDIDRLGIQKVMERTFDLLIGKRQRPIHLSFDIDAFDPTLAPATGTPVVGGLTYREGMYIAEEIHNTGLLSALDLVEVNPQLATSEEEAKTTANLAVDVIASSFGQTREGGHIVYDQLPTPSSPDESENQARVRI
The experiment is described as follows: in vitro enzyme assay to detect the production of urea directly proportional to the activity of Arginase II. Also: in the data most compounds retested in dose-response had high values. Type of experiment: functional. The note with it: 33.3 µM.

Experiment [6] addresses T3, Proteasome subunit beta (Trypanosoma cruzi) (UniProt O96673).
T3 sequence (whole entry): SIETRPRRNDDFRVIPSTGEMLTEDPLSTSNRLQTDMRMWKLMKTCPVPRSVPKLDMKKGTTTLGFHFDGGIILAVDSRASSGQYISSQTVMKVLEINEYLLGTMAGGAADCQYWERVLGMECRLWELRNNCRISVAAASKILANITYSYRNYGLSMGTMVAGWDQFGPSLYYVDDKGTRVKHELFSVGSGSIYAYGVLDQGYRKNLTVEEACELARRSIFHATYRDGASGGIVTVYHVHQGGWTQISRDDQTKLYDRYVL
Kind of experiment: Trypanosoma cruzi proteasome chymotrypsin-like activity (TcProtChymo) assay. Also: in the data most compounds retested in dose-response had high values. The class given is functional. The note with it: 9.37 µM.

For another experiment, the species on record is Homo sapiens. The experiment is described as follows: To identify inhibition of the IFN signalling (Jak-Stat) pathway via expression of an eGFP reporter gene under the control of an IFN-stimulated response element (ISRE) containing MxA promoter. The class given is functional. The note with it: 30 µM. A general note: In a reporter assay the amount or activity of a reporter protein is the signal.

Experiment [7] addresses T4, Tyrosyl-tRNA synthetase, putative (Trypanosoma cruzi (strain CL Brener)) (UniProt Q4DSP6).
T4 sequence (whole entry): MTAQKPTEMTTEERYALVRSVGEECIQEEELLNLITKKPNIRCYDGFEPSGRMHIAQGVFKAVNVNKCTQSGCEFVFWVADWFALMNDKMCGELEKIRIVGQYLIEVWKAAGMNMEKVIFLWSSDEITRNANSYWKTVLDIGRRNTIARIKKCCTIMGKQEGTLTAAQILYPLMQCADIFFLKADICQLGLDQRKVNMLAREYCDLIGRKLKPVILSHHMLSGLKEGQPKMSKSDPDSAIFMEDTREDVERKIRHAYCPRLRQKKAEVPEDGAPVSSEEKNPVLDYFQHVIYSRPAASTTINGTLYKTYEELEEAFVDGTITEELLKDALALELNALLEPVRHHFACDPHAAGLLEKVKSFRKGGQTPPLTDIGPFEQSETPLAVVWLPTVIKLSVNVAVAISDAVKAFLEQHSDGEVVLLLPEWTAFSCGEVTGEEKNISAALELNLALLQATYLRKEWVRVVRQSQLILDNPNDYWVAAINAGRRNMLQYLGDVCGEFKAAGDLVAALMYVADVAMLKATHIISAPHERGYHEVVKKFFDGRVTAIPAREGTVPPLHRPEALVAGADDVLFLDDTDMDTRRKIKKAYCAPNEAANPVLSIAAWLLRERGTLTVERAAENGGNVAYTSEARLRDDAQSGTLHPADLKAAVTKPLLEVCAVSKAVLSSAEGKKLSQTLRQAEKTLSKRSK
Kind of experiment: Trypanosoma cruzi tyrosyl tRNA synthetase (TcYRS) _High Tyrosine SOP. Also: in the data most compounds retested in dose-response had high values. The class given is functional. The note with it: 30 µM.

The target of experiment [8] is T4, Tyrosyl-tRNA synthetase, putative (Trypanosoma cruzi (strain CL Brener)). Kind of experiment: Trypanosoma cruzi tyrosyl tRNA synthetase (TcYRS) SOP. The class given is functional. Particulars: 30 µM.
In experiment [9] the target is Chromo domain-containing protein 1 (Saccharomyces cerevisiae (strain ATCC 204508 / S288c) (Baker's yeast)) (UniProt P32657). The experiment is described as follows: ScCHD-1 Enzyme Inhibition Assay. Also: in the data most compounds retested in dose-response had high values. The note with it: 30 µM. The class given is functional.
Sequence of Chromo domain-containing protein 1 (Saccharomyces cerevisiae (strain ATCC 204508 / S288c) (Baker's yeast)) (P32657 whole entry, the tested form may be a part): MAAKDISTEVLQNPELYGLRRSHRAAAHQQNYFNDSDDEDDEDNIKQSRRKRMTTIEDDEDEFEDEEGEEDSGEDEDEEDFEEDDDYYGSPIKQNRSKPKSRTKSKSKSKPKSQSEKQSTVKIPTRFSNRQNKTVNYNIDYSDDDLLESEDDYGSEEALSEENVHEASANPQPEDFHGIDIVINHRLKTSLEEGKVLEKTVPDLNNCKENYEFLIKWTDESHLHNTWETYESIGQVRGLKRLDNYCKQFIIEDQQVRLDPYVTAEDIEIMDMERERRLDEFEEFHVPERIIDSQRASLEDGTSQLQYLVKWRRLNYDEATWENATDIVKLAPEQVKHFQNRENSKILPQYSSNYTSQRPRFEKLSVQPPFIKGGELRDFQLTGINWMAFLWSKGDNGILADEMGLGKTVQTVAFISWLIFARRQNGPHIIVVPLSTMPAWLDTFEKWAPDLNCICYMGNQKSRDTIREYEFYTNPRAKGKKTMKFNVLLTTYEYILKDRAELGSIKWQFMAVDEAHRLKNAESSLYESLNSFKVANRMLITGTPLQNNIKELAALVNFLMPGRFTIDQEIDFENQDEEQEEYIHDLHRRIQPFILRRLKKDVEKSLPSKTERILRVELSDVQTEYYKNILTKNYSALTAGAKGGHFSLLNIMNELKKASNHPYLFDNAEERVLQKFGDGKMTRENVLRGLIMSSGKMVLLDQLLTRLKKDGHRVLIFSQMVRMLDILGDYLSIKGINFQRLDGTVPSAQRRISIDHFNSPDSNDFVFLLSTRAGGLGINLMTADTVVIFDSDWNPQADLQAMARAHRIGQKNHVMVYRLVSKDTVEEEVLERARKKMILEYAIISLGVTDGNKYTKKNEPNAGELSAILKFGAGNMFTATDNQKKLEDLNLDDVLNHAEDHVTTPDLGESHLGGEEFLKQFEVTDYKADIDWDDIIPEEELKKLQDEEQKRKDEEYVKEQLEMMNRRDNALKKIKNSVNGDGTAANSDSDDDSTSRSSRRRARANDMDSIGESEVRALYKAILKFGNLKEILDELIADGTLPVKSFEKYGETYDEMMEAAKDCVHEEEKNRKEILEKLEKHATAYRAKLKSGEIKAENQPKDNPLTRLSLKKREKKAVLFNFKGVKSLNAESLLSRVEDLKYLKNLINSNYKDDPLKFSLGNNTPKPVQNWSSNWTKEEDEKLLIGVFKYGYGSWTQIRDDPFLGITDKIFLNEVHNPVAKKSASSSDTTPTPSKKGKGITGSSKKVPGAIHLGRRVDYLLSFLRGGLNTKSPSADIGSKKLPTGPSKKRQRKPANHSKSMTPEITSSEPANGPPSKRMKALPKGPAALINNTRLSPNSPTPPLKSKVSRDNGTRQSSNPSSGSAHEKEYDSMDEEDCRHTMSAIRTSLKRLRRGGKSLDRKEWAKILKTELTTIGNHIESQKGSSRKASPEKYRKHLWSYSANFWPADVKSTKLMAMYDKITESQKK

Sequence of Sialic acid-binding Ig-like lectin 9 (Homo sapiens) (Q9Y336 whole entry): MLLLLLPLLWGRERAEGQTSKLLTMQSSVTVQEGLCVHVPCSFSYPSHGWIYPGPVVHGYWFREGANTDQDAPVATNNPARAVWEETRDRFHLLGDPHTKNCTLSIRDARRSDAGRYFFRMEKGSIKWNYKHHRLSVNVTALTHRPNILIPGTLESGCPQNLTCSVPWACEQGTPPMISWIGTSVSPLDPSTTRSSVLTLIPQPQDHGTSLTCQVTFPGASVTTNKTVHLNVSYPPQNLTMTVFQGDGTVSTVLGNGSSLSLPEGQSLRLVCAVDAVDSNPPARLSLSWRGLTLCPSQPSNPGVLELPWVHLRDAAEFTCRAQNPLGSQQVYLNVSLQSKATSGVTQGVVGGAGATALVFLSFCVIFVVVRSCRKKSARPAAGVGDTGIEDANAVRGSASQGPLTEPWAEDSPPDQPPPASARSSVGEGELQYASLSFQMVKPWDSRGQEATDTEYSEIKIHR

Turning to `Cc1cc(C)n(CC2CCCN2C(=O)CCCNc2ncccn2)n1` (stereo unspecified), the Percent Effect in [1] was -3.06%; in experiment [2], 5.26%; in [3], 1.29%; in [4] it was 7.88%; in the experiment with Trypanosoma cruzi, 3.01%; in experiment [5], 1.15%. For the same compound, the Percent Effect is 5.68% in [6]; -8.34% in the experiment listed under Homo sapiens; 6.37% in experiment [7]; 9.76% in [8]; -0.0349% in experiment [9].

As to `CC(=O)N(Cc1ncc(C(C)C)o1)C1CCN(Cc2nccn2C)C1` (stereo unspecified), the Percent Effect is -2.57% in experiment [1]; 13.5% in experiment [2]; -4.73% in experiment [3]; 4.8% in experiment [4]; 3.25% in the experiment with Trypanosoma cruzi; -1.29% in [5]. Besides, the Percent Effect in [6] was 14.4%; in the experiment listed under Homo sapiens it was -11.4%; in [7], 10.9%; in experiment [8], 28.1%; in [9], -1.74%.

For `Cc1nc(C)n(CC2CCCN2Cc2nc(-c3cccs3)no2)n1` (stereo unspecified), the Percent Effect in experiment [1] was -2.92%; in [2] it was -7.89%; in experiment [3], 1.44%; in experiment [4], 6.54%; with Trypanosoma cruzi, -0.188%; in experiment [5] it was 2.3%. Further, the Percent Effect was found to be 6.85% in [6]; 17.8% in the experiment listed under Homo sapiens; 5.39% in experiment [7]; 12.2% in experiment [8]; 1.98% in [9].

For the compound `COc1c(C2CCCN2Cc2csc(C(C)C)n2)c(C)nn1C` (stereo unspecified), the Percent Effect in [1] was -0.655%; in experiment [2] it was 18.2%; in experiment [3], -4.6%; in experiment [4], -3.17%; in the experiment with Trypanosoma cruzi, -8.99%; in experiment [5], 4.63%. Moreover, the Percent Effect in [6] was 17.6%; in the experiment listed under Homo sapiens, 37.8%; in experiment [7] it was 1.94%; in experiment [8] it was 2.44%; in experiment [9], -7.12%.

Turning to `O=C(COCC1CC1)N1CCCC(n2ccnc2)C1` (stereo unspecified), the Percent Effect is -2.64% in experiment [1]; 11.4% in experiment [2]; 1.59% in [3]; -0.338% in experiment [4]; -1.33% in the experiment with Trypanosoma cruzi; 2.37% in experiment [5]. Besides, the Percent Effect in [6] was 9.26%; in the experiment filed under Homo sapiens, 5.7%; in experiment [7], 1.04%; in experiment [8] it was 5.06%; in experiment [9], -21.1%.

On to `Cc1cc(C(F)(F)F)nn1C(C)C(=O)Nc1ccncc1` (stereo unspecified), for which the Percent Effect in experiment [1] was -1.07%; in experiment [2], 25.3%; in experiment [3], -4.73%; in experiment [4] it was -5.25%; in the experiment on Trypanosoma cruzi, -0.982%; in experiment [5] it was -12.2%. Also, the Percent Effect was 8.87% in experiment [6]; 13.8% in the experiment listed under Homo sapiens; 2.12% in experiment [7]; 12.8% in experiment [8]; -9.26% in [9].

As for `Cc1noc(C)c1-c1cccc(CC2CCN(C(=O)CCC(=O)O)C2)n1` (stereo unspecified), the Percent Effect in experiment [1] was -2.58%; in experiment [2], 6.76%; in [3] it was 5.24%; in experiment [4], 4.95%; in the experiment on Trypanosoma cruzi, 3.16%; in [5], 0.696%. In addition, the Percent Effect in [6] is 3.28%; in the experiment listed under Homo sapiens, -7.92%; in experiment [7], 1.07%; in experiment [8], 3.9%; in [9], -9.71%.

For the compound `Cc1ccc(OCCC(=O)NC2CCc3nc(C)cn3C2)cc1` (stereo unspecified), the Percent Effect was -3.65% in [1]; 5.26% in experiment [2]; 5.43% in [3]; 5.54% in [4]; 0.0974% in the experiment on Trypanosoma cruzi; -4.73% in experiment [5]. Also, the Percent Effect in experiment [6] is 14.7%; in the experiment filed under Homo sapiens, 15.1%; in [7], 3.19%; in experiment [8], 10.4%; in experiment [9], -1.61%.

`COc1cccc(CCNS(=O)(=O)c2ccc(NC(C)=O)cc2)c1`: the Percent Effect in [1] is -3.33%; in experiment [2], 5.26%; in [3] it was 4.42%; in [4], -2.24%; in the experiment on Trypanosoma cruzi, -4.58%; in experiment [5], -8.28%. Also, the Percent Effect in experiment [6] was 17%; in the experiment listed under Homo sapiens, 21.2%; in experiment [7], 1.06%; in experiment [8], 10.4%; in experiment [9] it was -4.22%.

For `O=C(NCc1ccccc1F)N1CCC(C2OCCO2)CC1`, the Percent Effect in [1] was -3.95%; in [2], 7.89%; in experiment [3], -0.484%; in experiment [4], -1.41%; with Trypanosoma cruzi, -5.94%; in [5], -5.92%. The Percent Effect was 7.19% in experiment [6]; -6.9% in the experiment filed under Homo sapiens; 4.25% in experiment [7]; 7.79% in [8]; -3.04% in experiment [9].

Consider `COc1ccc(NC(=O)C(c2cccc(F)c2)N2CCOCC2)cc1` (stereo unspecified), for which the Percent Effect in experiment [1] is -1.48%; in experiment [2], 0%; in experiment [3], 4.04%; in experiment [4], 2.98%; with Trypanosoma cruzi it was -5.75%; in experiment [5], 3.55%. In addition, the Percent Effect was 13.5% in experiment [6]; 0.224% in the experiment listed under Homo sapiens; 6.38% in experiment [7]; 10.4% in [8]; -3.15% in experiment [9].
